C diff growth: C. difficile growth inhibitors, primary screen, HTS; Clostridium difficile clinical isolate growth, OD600, 24 h; stronger effect = lower value; hit rate 0.25% among 86,000; AID 1259249, 2017; growth activity, negative = inhibition, % at 16 µg/mL (by protocol);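 active means mean growth activity at or below -80% and every replicate also at or below -80%; inconclusive means mean at or below -80% but some replicate above -80%; inactive means mean growth activity above -80%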;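 further: 0% = DMSO wells and -100% = levofloxacin 16 µg/mL wells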
Pf Dd2 growth: P. falciparum Dd2 growth inhibitors, primary screen, SYBR Green fluorescence, single dose replicates. activity change, % at 10 µM. AID 1159554, 2015. 72 h; stronger effect = lower value. hit rate 2.3% among 94,000; in the data active means activity change below about -80%; inconclusive means no clear call, values can overlap the other calls
T cruzi growth-1: T. cruzi intracellular proliferation inhibitors, primary screen, cell-based, beta-gal Tulahuen parasites, NIH3T3 host, luminescence; T. cruzi beta-gal in NIH3T3, GalScreen luminescence, 90 h; inhibition, % at 8.34 µM; AID 624255, 2012; hit rate 5.9% among 77,000;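 active means mean inhibition above about 93%, with at least 55% of replicates each passing it, limit read from the data, passing the limit was not always enough; inconclusive means only one of those two conditions holds; inactive means neither condition holds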
T cruzi growth-2: T. cruzi intracellular proliferation inhibitors, confirmation, cell-based, NIH3T3 host, beta-gal parasite, luminescence, cherry-pick. shares compounds with T cruzi growth-1. T. cruzi beta-gal in NIH3T3, GalScreen luminescence, 90 h. inhibition, % at 8.35 µM. hit rate 72% among 5,600;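 active means mean replicate inhibition above about 95% and at least 55% of replicates individually reaching it, limit read from the data; inconclusive means only one of the two criteria is met; inactive means neither criterion is met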
T cruzi growth-3: inhibitors of intracellular T. cruzi replication, confirmation, NIH3T3 host cells, beta-gal parasites, cherry-pick, set 2 | inhibition, % at 2.09 µM | shares compounds with T cruzi growth-1 | hit rate 21% among 5,600 | AID 651740, 2012 | T. cruzi beta-gal in NIH3T3, GalScreen luminescence, 90 h;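 active means mean inhibition above about 95%, with at least 55% of replicates also reaching it, limit read from the data; inconclusive means meets just one of the two conditions; inactive means meets neither condition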;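 further: plate controls were neutral control median for no effect and positive control median for full effect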
3T3 cytotox: cytotoxicity in mouse NIH/3T3 fibroblasts, confirmation, cytotoxicity control for T. cruzi proliferation inhibitor project, cell-based, cherry-pick, single point; shares compounds with T cruzi growth-1; NIH/3T3 viability, CellTiter-Glo ATP luminescence, 90 h; cytotoxicity (signal decrease), % at 8.35 µM; hit rate 14% among 5,600; AID 651742, 2012;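 active means mean signal decrease across replicates above about 35% based on untreated-well scatter, with enough replicates individually passing, limit read from the data; inconclusive means no rule stated though some were filed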;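 further: 0% = median of neutral control wells and 100% = median of positive control wells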
NIH3T3 tox 2: NIH/3T3 fibroblast cytotoxicity, confirmation, cytotoxicity control, cell-based, cherry-pick, single point, set 2 | hit rate 56% among 5,600 | AID 651744, 2012 | inhibition, % at 24.9 µM | NIH/3T3 viability, CellTiter-Glo ATP luminescence, 90 h | shares compounds with T cruzi growth-1;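 active means mean loss of cell viability signal at or above a set limit, and enough replicates individually reaching it; inconclusive means meets only the mean limit or only the replicate share; inactive means meets neither condition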;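 further: 0% = median of neutral control wells and 100% = median of positive control wells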
* = called active by the depositor; ? = inconclusive; . = not tested or not shown; + = active, no number. Only some compounds are listed: those with a hit (about 6.7% of all), similar ones and a draw of the others.

SMILES | C diff growth | Pf Dd2 growth | T cruzi growth-1 | T cruzi growth-2 | T cruzi growth-3 | 3T3 cytotox | NIH3T3 tox 2
Cc1ccc(-c2ccc3c(c2)O[C@H](CN(C)Cc2ccncc2)[C@@H](C)CN([C@@H](C)CO)S3(=O)=O)cc1 | -35 | -51 | 124* | 103* | 104* | 69* | 103*
Cc1cccc(S(=O)(=O)N2CC[C@@H]3[C@@H](CO)Nc4ccc(-c5ccccc5F)cc4[C@@H]32)c1 | 1 | 17 | 1 | . | . | . | .
O=C(c1ccccn1)N1CC[C@@H]2[C@H](CO)Nc3ccc(C#Cc4cccnc4)cc3[C@@H]21 | -16 | -54 | ? | 30 | 24 | 12 | ?
COc1ccccc1C#Cc1ccc2c(c1)O[C@@H](CN(C)C)[C@H](C)CN([C@H](C)CO)S2(=O)=O | 3 | -59 | . | . | . | . | .
C[C@H]1CN([C@@H](C)CO)C(=O)c2cc(C#Cc3ccccc3)cnc2O[C@@H]1CN(C)S(=O)(=O)c1ccccc1F | 4 | -49 | ? | 108* | 68 | 37* | 36*
C[C@@H]1CN([C@H](C)CO)C(=O)c2cc(-c3ccccc3)cnc2O[C@H]1CN(C)Cc1ccc(C(=O)O)cc1 | -2 | 32 | -17 | . | . | . | .
COc1ccc(-c2ccc3n(c2=O)C[C@@H]2[C@@H](CO)[C@H](C(=O)Nc4ccccc4)N(C)[C@H]32)cc1 | 0 | -10 | . | . | . | . | .
C[C@@H]1CN([C@H](C)CO)C(=O)c2cc(NC(=O)Nc3ccc(C(F)(F)F)cc3)ccc2O[C@@H](C)CCCCO[C@H]1CN(C)Cc1ccc2c(c1)OCO2 | -100* | -57 | ? | ? | 103* | 22 | 104*
C[C@@H]1CN([C@H](C)CO)C(=O)c2cc(NC(=O)NC3CCCCC3)ccc2O[C@@H](C)CCCCO[C@@H]1CN(C)Cc1ccccc1 | 0 | -47 | 113* | 108* | 54 | -13 | 31*
O=C(Cc1ccccc1)N1CC[C@@H]2[C@H]1c1cc(-c3ccccc3F)ccc1N[C@@H]2CO | 2 | -15 | 113* | 89 | 67 | -10 | 53*
COc1ccccc1CN1C[C@@H]2N[C@H](C1)C2c1ccc(-c2cccc(C#N)c2)cc1 (stereo partly drawn) | 31 | -24 | . | . | . | . | .
O=C(Nc1ccc2c(c1)[C@@H]1C[C@@H](CC(=O)N3CCc4ccccc4C3)O[C@H](CO)[C@@H]1O2)Nc1ccccc1F | -1 | -47 | . | . | . | . | .
COc1ccc(NC(=O)N(C)C[C@@H]2OCCCC[C@@H](C)Oc3ccc(NC(=O)NC4CCCCC4)cc3C(=O)N([C@@H](C)CO)C[C@@H]2C)cc1 | -2 | -60 | -10 | . | . | . | .
CO[C@@H]1CN(C)C(=O)c2cc(NC(C)=O)ccc2OC[C@H](C)N(C(=O)C2CC2)C[C@H]1C | 1 | 17 | -51 | . | . | . | .
COc1ccc(C#Cc2ccc([C@H]3[C@@H](CO)N4CCCCN(C(=O)Nc5ccc(F)cc5)C[C@@H]34)cc2)cc1 | -16 | 6 | 107* | 104* | 104* | 14 | 24
COC(=O)C[C@H]1CC[C@@H]2[C@@H](COc3ccc(NC(=O)c4cccc(F)c4)cc3C(=O)N2C)O1 | 4 | -12 | -16 | . | . | . | .
CCCN1[C@@H]2Cn3c(ccc(-c4cccc(F)c4)c3=O)[C@H]1[C@@H](C(=O)N(C)C)[C@@H]2CO | -14 | 6 | . | . | . | . | .
CCC(=O)N(C)C[C@H]1Oc2cc(-c3ccncc3)ccc2S(=O)(=O)N([C@@H](C)CO)C[C@@H]1C | -3 | -4 | 80 | . | . | . | .
C[C@@H]1CN([C@H](C)CO)C(=O)Cc2cc(NC(=O)Nc3cccc4ccccc34)ccc2O[C@H]1CN(C)Cc1ccc(Oc2ccccc2)cc1 | -7 | 16 | 96* | 107* | 80 | 9 | 12
COc1ccc(NC(=O)N[C@@H]2CC[C@@H](CCn3cc(-c4ccc(F)cc4)nn3)O[C@@H]2CO)cc1 | -4 | -18 | . | . | . | . | .
C[C@@H]1CN([C@H](C)CO)C(=O)c2cc(NC(=O)Nc3cccc4ccccc34)ccc2O[C@@H](C)CCCCO[C@H]1CN(C)Cc1ccc(Cl)c(Cl)c1 | -15 | -70 | . | . | . | . | .
CCNC(=O)Nc1ccc2c(c1)C(=O)N(C)[C@H]1CC[C@@H](CC(=O)NCc3ccccc3F)O[C@@H]1CO2 | 3 | -6 | 10 | . | . | . | .
C[C@@H]1CN([C@@H](C)CO)C(=O)c2cc(NC(=O)Nc3ccc4c(c3)OCO4)ccc2O[C@H]1CN(C)C(=O)Nc1ccc(C(F)(F)F)cc1 | -3 | -5 | -60 | . | . | . | .
C[C@@H]1CN([C@@H](C)CO)C(=O)c2cc(NC(=O)Nc3ccc(C(F)(F)F)cc3)ccc2O[C@@H](C)CCCCO[C@@H]1CN(C)C(=O)C1CCCCC1 | 5 | -78 | 102 | . | . | . | .
COc1ccc2c3c(n(C)c2c1)[C@H](CO)N(C(=O)c1cccnc1)CC31CCN(C(=O)c2cccnc2)CC1 | -3 | 42 | . | . | . | . | .
SMILES | C diff growth | Pf Dd2 growth | T cruzi growth-1 | T cruzi growth-2 | T cruzi growth-3 | 3T3 cytotox | NIH3T3 tox 2
CN1c2ccc(-c3ccccc3)cc2[C@H]2[C@H](CCN2C(=O)Cc2ccccc2)[C@H]1CO | 7 | 9 | 93 | . | . | . | .
O=C(C[C@H]1CC[C@@H]2[C@H](COC[C@@H](O)CN2Cc2ccncc2)O1)NCC1CC1 | 1 | 8 | -24 | . | . | . | .
C[C@@H]1CN([C@H](C)CO)C(=O)Cc2cc(NS(=O)(=O)c3cn(C)cn3)ccc2O[C@H]1CN(C)Cc1ccncc1 | 1 | 2 | . | . | . | . | .
Cc1ccc(-c2ccc3c(c2)O[C@H](CN(C)C(=O)Nc2ccccc2)[C@H](C)CN([C@H](C)CO)S3(=O)=O)cc1 | 5 | -27 | . | . | . | . | .
CN1C(=O)c2cc(NS(=O)(=O)c3ccccc3Cl)ccc2OC[C@@H]2O[C@H](CC(=O)O)CC[C@H]21 | 1 | 9 | -7 | . | . | . | .
C[C@H]1CN([C@@H](C)CO)C(=O)Cc2cc(NC(=O)NC3CCCCC3)ccc2O[C@@H]1CN(C)CC1CC1 | 2 | 4 | -25 | . | . | . | .
CCCC(=O)Nc1ccc2c(c1)OC[C@H](C)N(C(=O)c1cccnc1)C[C@@H](C)[C@H](OC)CN(C)C2=O | . | -38 | 100* | 61 | -25 | 11 | -8
CC(C)C#Cc1ccc2c(c1)O[C@H](CN(C)Cc1ccccc1)[C@@H](C)CN([C@@H](C)CO)S2(=O)=O | 14 | -70 | 106* | 91 | 103* | -19 | 106*
COc1ccc(NC(=O)N(C)C[C@@H]2Oc3ccc(NC(=O)C4CCCCC4)cc3CC(=O)N([C@H](C)CO)C[C@@H]2C)cc1 | 2 | 17 | 1 | . | . | . | .
COc1ccc(C#Cc2cnc3c(c2)C(=O)N([C@H](C)CO)C[C@H](C)[C@H](CN(C)S(C)(=O)=O)O3)cc1OC | 5 | -28 | 31 | . | . | . | .
COc1ccc(NC(=O)Nc2ccc3c(c2)C(=O)N([C@@H](C)CO)C[C@H](C)[C@@H](CN(C)C(=O)Nc2ccc(F)cc2)OCCCC[C@H](C)O3)cc1 | 4 | -49 | 109* | 100* | 62 | 5 | -3

Screens: PubChem, Broad Institute
